From PubChem BioAssay
Rows were chosen to be rich in hits. Some 4.8% of all compounds tested hit in one or more screens of this group.
NALP1 inh – blocks the NALP1 inflammasome reconstituted in yeast | AID 2071 | inhibition, % at 10 µM | S. cerevisiae NALP1/ASC/caspase-1 growth, X-gal OD620, 72 h | 280,000 tested, 0.61% active; in the data active means inhibition mostly above about 24%, no sharp cut-off; inactive means mostly below about 32%
tim23-1 inh – growth inhibitors of tim23-1 mutant yeast; S. cerevisiae tim23-1 growth, BacTiter-Glo luminescence, 24 h; inhibition, % at 20 µM; 330,000 tested, 1.3% active;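 active means growth inhibition of the mutant yeast at or above 50%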;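 further: temperature-sensitive mutant grown at 25 °C; plate controls were DMSO-treated mutant yeast for no effect and medium wells lacking yeast for full effect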
tim10-1 inh – growth inhibitors of tim10-1 mutant yeast; 330,000 tested, 2.2% active; S. cerevisiae tim10-1 ts strain growth, BacTiter-Glo, 24 h; AID 463190; inhibition, % at 20 µM;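 active means inhibition of at least 40%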;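 further: mutant grown at 25 °C; 0% = DMSO wells with yeast and 100% = wells holding no yeast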
TIM10 inh – inhibits growth of TIM10 yeast strain; AID 463195; inhibition, % at 10 µM; S. cerevisiae TIM10 strain growth, BacTiter-Glo luminescence, 24 h; 330,000 tested, 1.4% active;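 active means inhibition of 40% or more at the single tested concentration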;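 further: wild-type TIM10 isogenic control strain grown at permissive 25 °C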
SKKanGAS inh – SKKanGAS growth inhibition. inhibition, % at 7.5 µM. S. pyogenes SKKanGAS, kanamycin growth, BacTiter-Glo, 6 h. 300,000 tested, 1.3% active;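 active means mean replicate score, as percent of positive control median, at least 50; inconclusive means mean below 50 but one replicate at or above 50; inactive means mean and every replicate below 50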;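 further: strain carries kanamycin resistance gene driven by streptokinase promoter and grows in 40 µg/ml kanamycin; loss of luminescence reflects streptokinase promoter inhibition or plain growth inhibition; 0% = median of DMSO wells and 100% = positive control at its reference dose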
PfHsp90 set2 – reduces growth (ATP signal) of yeast expressing P. falciparum Hsp90; S. cerevisiae expressing PfHsp90, BacTiter-Glo ATP, 48 h; yeast lacking PDR1 and PDR3 efflux regulators; inhibition, % at 9.4 µM; 310,000 tested, 0.32% active; AID 504621;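 active means every replicate shows inhibition above about 80%, whatever the replicate mean, limit read from the data; inconclusive means mean inhibition reaches the set limit but some replicate falls short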;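 further: 0% = DMSO neutral controls and 100% = 20 µM radicicol positive controls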
tim10-1 confirm – tim10-1 yeast growth inhibition, confirmed. shares compounds with tim10-1 inh. S. cerevisiae tim10-1 ts strain growth, BacTiter-Glo, 24 h. inhibition, % at 20 µM. 7,400 tested, 56% active;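 active means inhibition of yeast growth at or above a set limit in either of two repeat tests at 20 µM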;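 further: tim10-1 mutant grown at permissive 25 °C to find synthetic lethal compounds; 0% = DMSO yeast wells and 100% = medium wells without yeast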
An asterisk follows results filed as active; ? = inconclusive; · = no result shown.

SMILES | NALP1 inh | tim23-1 inh | tim10-1 inh | TIM10 inh | SKKanGAS inh | PfHsp90 set2 | tim10-1 confirm
O=C(Cn1nnc(-c2ccccc2)n1)N/N=C/c1cccc([N+](=O)[O-])c1 | 11 | 8 | 11 | 11 | -5 | -56 | ·
Cc1cc2c(=O)n(Cc3ccco3)c(SCC(=O)NCc3ccco3)nc2s1 | 12 | 23 | 22 | 10 | 2 | 6 | ·
O=S(=O)(c1ccc2c(c1)CCCN2)N1CCCC2CCCCC21 (stereo not given) | 27 | 45 | 47* | 18 | 12 | -11 | 26
Cc1nn(CC(=O)NCc2ccc(OC(C)C)cc2)c(=O)c2cc(-c3ccccc3)nn12 | 1 | 5 | 8 | -13 | 2 | -16 | ·
N#CC(C#N)=c1ccc2c(c1)NC1(CCCCC1)N=2 | -7 | 44 | 46* | 29 | 19 | 42 | 42*
Cn1c(=O)c(C(=O)NCc2ccc(F)cc2)c(O)c2ccccc21 | 12 | 41 | 4 | 9 | 13 | -3 | ·
CCOc1ccc(C(=O)NN2C(=S)NC(C)(C)C=C2C)cc1 | 10 | -1 | 12 | 2 | 8 | -3 | ·
COc1ccc(/C(N)=N/OC(=O)CC2CCCCC2)cc1OC | -3 | 19 | 51* | 18 | -2 | -18 | 61*
COC(=O)c1c(NC(=O)C(=O)N2CCOCC2)sc2c1CCCC2 | 11 | 49 | 52* | 10 | -4 | -10 | 3
N/C(=N\OC(=O)c1cccc(Br)c1)c1ccncc1 | 20 | 12 | 41* | 11 | -4 | 10 | 35*
CCCn1c(C)nc2c(c1=O)c1nc3ccccc3nc1n2CCC1=CCCCC1 | -12 | 39 | 49* | 7 | 11 | · | -2
COc1ccccc1NC(=O)c1nn(-c2ccc(OC(F)(F)F)cc2)ccc1=O | 33 | 12 | 8 | -10 | 4 | · | ·
COc1ccccc1N1CCN(C(=O)C2c3ccccc3Oc3ccccc32)CC1 | 20 | 33 | 45* | 24 | 0 | · | 20
O=C1/C(=C\c2cccc(O)c2)SC(=S)N1Cc1ccccc1 | 18 | 50 | -19 | 24 | 7 | 10 | ·
COc1cccc(NC(=O)c2cc(-c3ccc(OC)cc3OC)nc3ccccc23)c1 | · | 18 | 21 | 25 | 13 | · | ·
O=C(Nc1nc2ccc(F)cc2s1)c1cccs1 | 7 | 36 | 41* | 34 | 8 | 2 | 32*
S=c1[nH]nc(Nc2ccc(Cl)cc2)s1 | -10 | 22 | 40* | 29 | 7 | -13 | 34*
C/C(=N/Nc1nc(-c2ccc(Cl)cc2)cs1)c1cccs1 | -3 | -1 | 45* | 17 | -1 | 1 | 13
Cc1ccc(NC(=O)CS(=O)Cc2nc(-c3ccc(C)cc3)oc2C)cc1 (stereo not given) | 6 | 20 | 40* | 22 | -1 | 10 | 14
COc1ccc(/C=C/C(=O)O/N=C(\N)c2ccccc2)cc1OC | 33 | 18 | 0 | 15 | -3 | 6 | ·
COc1ccc(Br)cc1[C@H]1[C@@H]2C=CCC[C@@]2(C)C(=O)N1Cc1ccccc1 | -1 | 6 | 44* | 7 | ? | -25 | 37*
O/N=C/c1ccc(OCc2ccccc2)c(Cl)c1 | 8 | 38 | -4 | -33 | 3 | 13 | ·
N/C(=N\OC(=O)COc1ccc2ccccc2c1Br)c1cccnc1 | 3 | 13 | -3 | 8 | 18 | · | ·
CCNC(=O)COc1ccc(/C=C2\COc3ccccc3C2=O)cc1OC | 13 | 39 | 46* | 36 | -10 | 6 | 29
Cc1cccc(C)c1NC(=O)N1CCC(n2c(=O)[nH]c3ccccc32)CC1 | -6 | 7 | 5 | -11 | 0 | -5 | ·
CC(C)c1cc2c(c(O)c1O)[C@@]13CCCC(C)(C)C1CC2OC3=O (stereo not given in full) | -4 | 28 | 43* | 13 | 15 | 22 | 35*
Cc1ccc(S(=O)(=O)N(Cc2ccccc2)C(C)C)cc1 | 12 | 7 | 1 | -8 | 22 | 9 | ·
Cc1cc(NC(=O)c2ccccc2)n(-c2nc3ccccc3[nH]2)n1 | -4 | 5 | -12 | 18 | 0 | -1 | ·
